Reference: PubChem BioAssay (EPA / NIEHS)
Activity calls are given as the source filed them. The calls were made as follows: active = hit-call score of the fitted dose curve at least 0.9, where 1 is the maximum; inactive = score below 0.9.

Test: CCTE_Shafer_MEA_acute_synchrony_index: CCTE's Neural Acute Assay for Synchrony, Shafer Lab (AID 2284027);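 also: fitted for loss of signal so actives lower synchrony relative to DMSO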
Method: CCTE_Shafer_MEA_acute assay is conducted using Axion Biosystems 48 well microelectrode array (MEA) plates and Maestro recording system. Each well of the MEA plate contains a grid of 16 microelectrodes embedded in the culture surface. Electrically active cells, such as neurons, can be cultured over the electrodes, and electrical activity in these cells can be recorded extracellularly. The spontaneous firing of neurons is captured from each electrode on a microsecond timescale providing both temporally and spatially precise data. […] The CCTE_Shafer_MEA_acute assay uses primary cultures of rat cortical neurons. As these cultures mature over time, neural networks develop functional activity and form cohesive networks in which electrical activity can be highly coordinated. Baseline 40-minute recordings are made on days post-plating 13 or 15, followed by a secondary 40-minute recording after chemical exposure.CCTE_Shafer_MEA_acute_synchrony_index is a component of the CCTE_Shafer_MEA_acute assay. It measures the synchrony of the neural network as a unitless measure between 0 (low synchrony) to 1 (high synchrony) during a recording in a microelectrode array (MEA) using Axion Biosystems Maestro 768 channel amplifier with the AxIS adaptive spike detector. The recordings before and after chemical treatment are used to calculate a percent change in the synchrony index in each well.Data from the assay component CCTE_Shafer_MEA_acute_synchrony_index was analyzed into 1 assay endpoint. This assay endpoint, CCTE_Shafer_MEA_acute_synchrony_index, was analyzed in the negative analysis fitting direction relative to DMSO as the negative control and baseline of activity. Using a type of functional reporter, gain or loss-of-signal activity can be used to understand electrical activity.
Spontaneous activity in the cortical cultures was recorded using an Axion Biosystems Maestro 768 channel amplifier and Axion Integrated Studios (AxIS) v1.8 (or later) software. The amplifier recorded from all channels simultaneously (gain = 1200 x; sampling rate = 12.5 kHz/channel): raw signals were filtered with a Butterworth band-pass filter (300-5000 Hz), which filters out slower local field potentials leaving only fast potentials, i.e., "spikes", arising from extracellular currents associated with action potentials (Pine 2006; Wheeler and Nam 2011). On-line spike detection of filtered signals was conducted with the AxIS adaptive spike detector, using a threshold of 8x the root mean squared (rms) noise on each channel. Any electrodes with rms noise levels greater than 5 uV were grounded (e.g., no data were recorded). Once grounded, an electrode was grounded for the duration of the experiment. All recordings were conducted at 37 C. Wells were deemed usable if on the day of the exposure >/= 10 electrodes were active (defined as >/= 5 spikes/min). On DIV 13 or 15, a minimum of three wells from one cortical culture preparation were treated with each compound (0.03-40 uM). Prior to recording baseline activity, each mwMEA plate was placed in the Maestro at 37 C and allowed to sit for 20 min while firing rates stabilized. Baseline activity (40 min) was recorded before the addition of each compound. An additional 40 min of spontaneous activity was recorded in the presence of each compound. Changes in network parameters relative to baseline were assessed following compound treatment.

| SMILES | outcome | AC50 |
| --- | --- | --- |
| CN(C)C(=S)S | inactive |  |
| Cc1ccccc1OP(=O)(Oc1ccccc1C)Oc1ccccc1C |  | 28.1 µM (active) |
| CC(C)[C@@H](Nc1ccc(C(F)(F)F)cc1Cl)C(=O)OC(C#N)c1cccc(Oc2ccccc2)c1 (stereo not given in full) |  | 0.403 µM (active) |
| CCCCOC(=O)COC(=O)c1ccccc1C(=O)OCCCC | inactive |  |
| CCCCCCCCCCCCc1cccc(S(=O)(=O)O)c1 | inactive |  |
| Oc1cc(Cl)c(Cl)cc1Cl |  | 30.5 µM (active) |
| Cc1cc(C(F)(C(F)(F)F)C(F)(F)F)ccc1NC(=O)c1cccc(I)c1C(=O)NC(C)(C)CS(C)(=O)=O |  | 5.74 µM (active) |
| CC(C)(C)c1ccccc1O |  | 20 µM (active) |
| Oc1ccc(Cc2ccc(O)cc2)cc1 | inactive |  |
| O=C(Cc1ccccc1)OCCc1ccccc1 | inactive |  |
| N#Cc1cccnc1 | inactive |  |
| CS(=O)(=O)c1ccc(C(=O)C2C(=O)CCCC2=O)c(Cl)c1COCC(F)(F)F | inactive |  |
| CC1(C)[C@H](C(=O)O[C@H](C#N)c2cccc(Oc3ccccc3)c2)[C@@H]1/C=C(\Cl)C(F)(F)F |  | 0.45 µM (active) |
| OCCCCO | inactive |  |
| Clc1cccc(Cl)c1Cl | inactive |  |
